Screening results deposited in PubChem BioAssay by National Center for Advancing Translational Sciences (NCATS).
BAZ2B inh: inhibitors of human BAZ2B bromodomain. AlphaScreen BAZ2B-H3K14Ac peptide displacement. Potency, µM (titrated, usually from 114 µM), hits mostly inhibitors. 360,000 compounds, 4.4% hits. AID 504333; also: nearly all actives have a fitted effect of over 60% in size
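Complex of BAZ2B and biotin-H3K14Ac (50 nM apiece) forms over 30 min at RT, then faces library compounds up to 110 uM for another 30 min; AlphaScreen beads added, 20 min dark incubation, luminescence read.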
PI5P4Ka inh: inhibitors of human PI5P4K alpha. P48426. PI5P4Kalpha enzyme, ADP-Glo luminescence, 60 min; stronger effect = lower value. max response, %. 330,000 compounds, 1.2% hits. AID 652105; active = max response of -50% or lower; inconclusive = between -30% and -50%; inactive = -30% or higher; also: value at the top dose of about 77 µM
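qHTS, 1536-well: enzyme/substrate mix, compound by pin tool, 5 microM ATP final; RT 60 min; ADP-Glo reagents 1 (45 min) then 2 (30 min); luminescence.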
L3MBTL1 inh: inhibitors of human L3MBTL1 | 230,000 compounds, 0.66% hits | AlphaScreen L3MBTL1–H3K9me1 peptide binding | Potency, µM (doses to about 57.1 µM), most hits filed as inhibitors | Q9Y468; also: nearly all actives have a fitted effect of over 60% in size
Target sequence (Q9Y468 whole entry, looked up): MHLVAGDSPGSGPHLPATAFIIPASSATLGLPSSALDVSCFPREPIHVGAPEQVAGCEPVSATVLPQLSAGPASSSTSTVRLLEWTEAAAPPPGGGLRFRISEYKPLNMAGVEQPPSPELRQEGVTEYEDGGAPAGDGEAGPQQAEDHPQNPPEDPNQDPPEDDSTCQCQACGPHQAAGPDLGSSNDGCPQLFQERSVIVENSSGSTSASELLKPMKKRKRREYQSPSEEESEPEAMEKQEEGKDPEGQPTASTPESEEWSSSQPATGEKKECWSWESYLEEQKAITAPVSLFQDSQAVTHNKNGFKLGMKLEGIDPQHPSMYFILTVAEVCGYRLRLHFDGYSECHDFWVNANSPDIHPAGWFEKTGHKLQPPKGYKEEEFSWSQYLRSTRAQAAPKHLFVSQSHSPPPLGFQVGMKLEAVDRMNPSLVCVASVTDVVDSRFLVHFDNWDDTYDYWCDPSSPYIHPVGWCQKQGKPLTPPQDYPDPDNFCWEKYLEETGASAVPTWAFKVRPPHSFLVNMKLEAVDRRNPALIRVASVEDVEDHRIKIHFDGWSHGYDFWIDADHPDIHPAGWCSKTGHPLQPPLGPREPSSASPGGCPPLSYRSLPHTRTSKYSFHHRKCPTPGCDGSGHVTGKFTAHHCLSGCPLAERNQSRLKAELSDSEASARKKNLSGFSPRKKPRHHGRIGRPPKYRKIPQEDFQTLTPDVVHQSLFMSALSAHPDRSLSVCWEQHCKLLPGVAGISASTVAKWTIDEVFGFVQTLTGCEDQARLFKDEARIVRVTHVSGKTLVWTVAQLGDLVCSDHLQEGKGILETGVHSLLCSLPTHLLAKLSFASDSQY
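Displacement of a biotinylated histone H3(1-15) peptide monomethylated at Lys9 (75 nM) from L3MBTL1 (50 nM) was measured by AlphaScreen after a 30 min room-temperature compound incubation; cefsulodin titration served as intraplate control.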
JMJD2A Tudor: JMJD2A Tudor domain (human) inhibition | Potency, µM (titrated, usually from 114 µM), usual class: inhibitors | O75164 | 390,000 compounds, 4.4% hits | AlphaScreen JMJD2A-Tudor / H3K4me3 peptide binding; also: nearly all actives have a fitted effect of over 50% in size
G9a inh: inhibitors of human histone lysine methyltransferase G9a; Q96KQ7; Potency, µM (series often up to 102 µM), actives largely listed as inhibitors; 350,000 compounds, 8.8% hits; G9a H3K9 monomethylation, AlphaScreen, 2 h; AID 504332; also: nearly all actives have a fitted effect of over 75% in size
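Quantitative HTS format: methyltransferase activity on a biotin-tagged H3K9 peptide is measured by AlphaScreen, using a rabbit anti-monomethyl-H3K9 antibody with streptavidin donor and anti-IgG acceptor beads. Final levels are 20 nM enzyme, 500 nM peptide, 20 uM SAM; 2 h RT.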
HP1b binding inh: blocks HP1-beta chromodomain binding to methylated histone tails; P83916; AID 540317; AlphaScreen HP1-beta / biotin-H3K9me3 peptide binding; Potency, µM (doses to about 114 µM), usual class: inhibitors; 390,000 compounds, 0.56% hits; also: nearly all actives have a fitted effect of over 70% in size
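Compound inhibition of the preformed complex between 50 nM HP1-beta and 50 nM biotinylated H3K9me3 peptide was read by AlphaScreen. Buffer was PBS pH 7.4 with 0.01% Tween-20. Incubations ran 30 min at room temperature, with 10 ug/mL donor/acceptor beads.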
Of the large screens only hits and unclear results are named; the others gave an inactive call; ! = a repeat was not active. This is a sample that favours compounds with a hit; in the whole collection about 11% have one here. Unless noted, calls follow the shape of the dose curve; as a rule, active = well fitted inhibition curve with a large enough effect; inconclusive = small, poorly fitted or top-dose-only effect; inactive = no such curve, though single readings can be large or run the other way.

CC1CC=CC2C1C(=O)N(Cc1ccccc1)C2c1ccoc1 (configuration not stated)	none (no result: BAZ2B inh, PI5P4Ka inh, L3MBTL1 inh, G9a inh)
COc1cc(-c2nc(N)n[nH]2)cc(OC)c1OC	none (no result: PI5P4Ka inh)
CC1CCCCC12NC(=O)N(CC(=O)N1CCN(S(=O)(=O)c3ccc(Cl)s3)CC1)C2=O (configuration not stated)	none (no result: BAZ2B inh, L3MBTL1 inh, JMJD2A Tudor, G9a inh, HP1b binding inh)
CCCOc1ccc(C2C(C(=O)c3ccc(C)o3)=C(O)C(=O)N2Cc2ccco2)cc1 (configuration not stated)	BAZ2B inh inconclusive, G9a inh 50µM (no result: L3MBTL1 inh)
COc1ccc(C2Nc3ccccc3C(=O)N2Cc2ccccc2)cc1COc1ccc(Cl)cc1 (configuration not stated)	none (no result: BAZ2B inh, PI5P4Ka inh, L3MBTL1 inh, G9a inh, HP1b binding inh)
Cc1ccc(/C=C/c2ccc(N(C)C)cc2)[n+](C)c1	BAZ2B inh inconclusive, JMJD2A Tudor 25µM (no result: L3MBTL1 inh)
COc1cccc(-c2cnc3c(NC(C)=O)cc(-c4cccc(NS(C)(=O)=O)c4)cn23)c1	none (no result: BAZ2B inh, L3MBTL1 inh, JMJD2A Tudor, G9a inh, HP1b binding inh)
Cc1nn(Cc2ccc(Cl)c(Cl)c2)c(C)c1NC(=O)c1cc(-c2ccc3c(c2)OCO3)on1	BAZ2B inh 50.1µM, G9a inh 56.2µM (no result: PI5P4Ka inh)
CC(C)[C@@H](CO)NC(=O)c1ccc2c3n(nc2c1)-c1ccccc1CO3	none (no result: L3MBTL1 inh)
CCC(Sc1nc(C)cc(=O)[nH]1)C(=O)Nc1nc2c(s1)CCCC2 (configuration not stated)	BAZ2B inh inconclusive, G9a inh 45µM (no result: PI5P4Ka inh)
O=C(NCCO)C(=O)Nc1c2c(nn1-c1ccc(F)cc1)CSC2	G9a inh inconclusive (no result: PI5P4Ka inh, L3MBTL1 inh)
O=S(=O)(Nc1ccc(Br)cc1)c1cccc(NC(=S)NCCN2CCOCC2)c1	G9a inh 32µM (no result: L3MBTL1 inh)
O=S(=O)(c1ccccc1)N1CCC2(CCCN(Cc3ccncc3)C2)CC1	none (no result: BAZ2B inh, PI5P4Ka inh, L3MBTL1 inh, JMJD2A Tudor, HP1b binding inh)
CCc1nnc(N2C(=N)SCC2=O)s1	BAZ2B inh 79µM, JMJD2A Tudor 28µM, G9a inh 28µM
C=CCNc1n[nH]c(=S)s1	none (no result: BAZ2B inh, L3MBTL1 inh, JMJD2A Tudor, G9a inh, HP1b binding inh)
COc1ccc(C(=O)N2CCN(Cc3ccc(OC)c(OC)c3)CC2)cc1	BAZ2B inh inconclusive, JMJD2A Tudor 3.2µM, G9a inh inconclusive, HP1b binding inh inconclusive
FC(F)(F)c1ccccc1Nc1nccs1	JMJD2A Tudor 50.1µM, G9a inh inconclusive
O=c1c(-c2ccc(F)cc2)nc2cncnc2n1Cc1ccc(F)cc1	none (no result: BAZ2B inh, PI5P4Ka inh, L3MBTL1 inh, JMJD2A Tudor, HP1b binding inh)
Cn1c(SCC(=O)c2ccccc2)nnc1-c1cccnc1	none (no result: PI5P4Ka inh)
COC(=O)c1ccc(N2CCCCC2)c(N)c1	none (no result: G9a inh)
COC(=O)c1[nH]c2cccc(OC)c2c1NC(=O)CN1CCN(c2cccc(OC)c2)C(C)C1 (configuration not stated)	BAZ2B inh inconclusive, G9a inh inconclusive
COc1ccccc1-c1ccc2ncnc(NC3CCNCC3)c2c1	none (no result: BAZ2B inh, PI5P4Ka inh, L3MBTL1 inh, JMJD2A Tudor, HP1b binding inh)
COc1ccc(NC(=O)Cn2ccn(-c3ccccc3)c(=O)c2=O)cc1	G9a inh inconclusive (no result: PI5P4Ka inh, L3MBTL1 inh)
CCCCC[C@H](O)/C=C/C=C\C/C=C\C/C=C\CCCC(=O)O	none (no result: BAZ2B inh, PI5P4Ka inh, L3MBTL1 inh, JMJD2A Tudor, HP1b binding inh)
Cc1oc2c(O)c(O)ccc2c(=O)c1-c1ccc(Cl)cc1	BAZ2B inh inconclusive, G9a inh 5µM
Cc1ccccc1CNC(=O)c1ccccc1SCC(=O)NCc1ccco1	G9a inh 12.6µM
CCOC(=O)c1cnc(SCc2nc(N)nc(Nc3ccc(C)cc3)n2)nc1N	G9a inh 17.8µM
CN1CCN(CC(O)COc2ccc(Cl)cc2)CC1 (configuration not stated)	G9a inh 56µM (no result: L3MBTL1 inh)
CCn1c2c(c(=O)n3ncc(C(=O)Nc4ccc(C(=O)OC)cc4)c13)CN(Cc1ccc(OC)cc1)CC2	JMJD2A Tudor inconclusive, G9a inh 28µM (no result: PI5P4Ka inh, L3MBTL1 inh)
Cn1c(CNC(=O)CSc2nc(-c3ccccc3F)nc3cc(=O)[nH]n23)nc2ccccc21	none (no result: PI5P4Ka inh, L3MBTL1 inh)
